HTT cytoprotect – protects HTT-Q103 PC12 cells, measured by ATP; PC12 HTT-Q103 induced, cytoprotection, ATP luminescence, 40 h; Potency, µM (top dose mostly 56.4 µM), without a hit: cytoprotection (ATP increase), usual class: activators; hit rate 0.14% among 230,000; further: potency means the concentration at half of the fitted maximal effect; % of control where 0% means no effect; nearly all actives have a fitted effect of over 45% in size
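Compounds added alongside 100 nM tebufenozide, which induces toxic Q103 huntingtin exon 1-GFP in stable PC12 cells; surviving cells quantified by luminescent ATP measurement. Medium: phenol red-free DMEM, 5% equine and 5% calf serum.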
IMPase inh – IMPase inhibition in cells; P97697; CHO-M1 cells, IP1 accumulation, HTRF TR-FRET ratio; inhibition (IP1 accumulation), % at 46.1 µM; 120,000 tested, under 10 active; active means well fitted curve in the direction sought with a large enough effect in the signal ratio, not every such curve was filed as active; inconclusive means small, poorly fitted or top-dose-only effect, or a change in a side signal; inactive means no such curve, though single readings can be large or run the other way; the % refers to the signal ratio;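 further: cells stimulated with carbachol in lithium chloride buffer; plate controls were DMSO basal wells for no effect and reference inhibitor wells for full effect; higher means more IMPase inhibition seen as more IP1 and lower FRET ratio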
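CHO-M1, 2000 cells/well, cultured 16–30 h; cpd up to 46 uM; carbachol (50 uM solution, stimulation buffer w/ 50 mM LiCl, pH 7.4), 30 min 37C; IP-One TR-FRET, 10 min RT; Ex 320/Em 665, 620; Hill-fit AC50.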
HTT aggregate – mutant huntingtin aggregation inhibition; PC12 HttQ103-GFP aggregates, Acumen cytometry, 40 h; Potency, µM (highest dose often 46.1 µM), inactives show top-dose activity change, negative = inhibition, most hits filed as inhibitors; hit rate 1.1% among 220,000; further: potency means the concentration at half of the fitted maximal effect; on the % scale 0 is the no-effect control and ±100 the full control effect; nearly all actives have a fitted effect of over 60% in size
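PC12 cells stably carrying ecdysone-inducible HTT exon 1 Q103–GFP were induced with tebufenozide (100 nM final) and treated with library compounds in titration. GFP aggregates in lysates were counted by laser scanning cytometry.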
12-hLO inh – inhibitors of human 12-lipoxygenase (ALOX12) | P18054 | purified 12-hLO, xylenol orange hydroperoxide absorbance | Potency, µM (titrated, usually from 57.1 µM), without a hit: at the top dose activity change, negative = inhibition, hits mostly inhibitors | hit rate 0.12% among 150,000; further: potency means the concentration at half of the fitted maximal effect; on the % scale 0 is the no-effect control and ±100 the full control effect; nearly all actives have a fitted effect of over 55% in size
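150 nM 12hLO, 25 mM Hepes pH 7.0 + 0.01% Triton X-100; cpd preinc 15 min RT; 40 uM arachidonic acid, 30 min RT; Fe-XO 30 min; A573/A405 ratio as read-out.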
PNC assembly inh – inhibitors of perinucleolar compartment assembly; activity change (PNC), negative = inhibition, % at 10 µM; PC3M PTB-GFP, PNC prevalence imaging, 16 h; stronger effect = lower value; AID 2417; hit rate 3.1% among 140,000;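 active means readout at or below -70, meaning at least 70% loss of cells showing the perinucleolar compartment, a nuclear body marking cancer cells; inconclusive means readout between -30 and a set limit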;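 further: plate controls were DMSO wells for no effect and camptothecin positive control wells for full effect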
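Read-out is percentage of cells bearing a perinucleolar compartment, from automated 20x imaging of fixed, Hoechst-stained PC3M PTB-GFP cells. Cells were seeded 4 h, then exposed 16 h to compound (23 nl of library stock) in duplicate plates.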
NPSR antagonist – neuropeptide S receptor (human) antagonism, cAMP. Q6W5P4. CHO-NPSR cells, cAMP TR-FRET, antagonist mode. Potency, µM (top dose mostly 38.3 µM), inactives show top-dose activity change, negative = inhibition, most hits filed as inhibitors. AID 1461. hit rate 1% among 220,000; further: potency means the concentration at half of the fitted maximal effect; on the % scale 0 is the no-effect control and ±100 the full control effect; nearly all actives have a fitted effect of over 50% in size
Target sequence (Q6W5P4 whole entry, looked up): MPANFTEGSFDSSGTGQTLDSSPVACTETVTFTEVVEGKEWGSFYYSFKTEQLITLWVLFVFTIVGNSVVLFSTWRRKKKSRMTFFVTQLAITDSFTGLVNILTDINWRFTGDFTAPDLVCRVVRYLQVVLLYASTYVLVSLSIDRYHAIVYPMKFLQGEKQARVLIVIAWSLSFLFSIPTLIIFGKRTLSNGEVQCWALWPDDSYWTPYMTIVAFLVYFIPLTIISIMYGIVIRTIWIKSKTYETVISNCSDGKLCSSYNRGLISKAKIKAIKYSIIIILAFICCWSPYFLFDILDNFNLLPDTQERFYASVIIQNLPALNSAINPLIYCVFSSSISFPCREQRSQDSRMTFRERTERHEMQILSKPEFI
Numbers without * were called inactive; u = inconclusive; x = not tested or not shown; [ ] = remark or other dose. Compounds with a hit are over-represented: about 3.3% of the library has one in this group of screens. Unless noted, the call rests on the fitted dose curve; in most records, active means well fitted curve in the direction sought with a large enough effect; inconclusive means small, poorly fitted or top-dose-only effect, or another doubt; inactive means no such curve, though single readings can be large; an effect the other way counts as inactive or inconclusive.

SMILES	HTT cytoprotect	IMPase inh	HTT aggregate	12-hLO inh	PNC assembly inh	NPSR antagonist
Cc1cc(C(C)(C)C)c(OCCCN2CCOCC2)c(C(C)(C)C)c1	-20%[10 µM]	x	x	11%[11.4 µM]	x	x
O=C(CN1CCOCC1)NCc1ccccc1	-13%	9	0.32µM*	3%	-17	0%[46.1 µM]
Cc1ccccc1OCC(O)Cn1c(=N)n(Cc2ccccc2)c2ccccc21 (stereo not drawn)	-8%[10 µM]	x	-9%[9.22 µM]	x	x	10µM*
CC(C)NC(=O)Nc1cccs1	-7%[10 µM]	4	-18%	-5%	-100*	-4%[46.1 µM]
Cc1ccc(NC(=O)Cn2c(=O)n(CC(=O)NCCc3ccccc3)c(=O)c3ccccc32)cc1	x	15	x	x	x	x
COCCNc1nc(-c2cccc(OC)c2)nc2ccccc12	2%	x	x	-6%	x	x
Cc1ccc2nc(/C(C#N)=C\c3ccc([N+](=O)[O-])o3)[nH]c2c1	-45%	3	u	-5%	32	10µM*
COc1ccc(-c2cnnc(N/N=C/c3ccc(O)c(O)c3)n2)cc1	-59%[10 µM]	1	11µM*	-18%	-2	-17%
COc1ccc(C)cc1-n1nnnc1SCC(=O)NC(=O)NCc1ccco1	0%[10 µM]	-9	4%	-8%	-81*	-17%[46.1 µM]
O=C(Nc1ccccc1Cl)N1CCN(C/C=C/c2ccccc2)CC1	31%[10 µM]	x	-1%	1%	-91*	6%
C#CCN1C(=O)C(O)(CC(=O)/C=C/c2ccco2)c2ccccc21 (stereo not drawn)	-26%	x	-2%	x	x	1%
O=C(/C=C/c1ccccc1Cl)Nc1ccc(-c2nnc3n2CCCCC3)cc1	u	x	-9%	0%	-6	-10%
CCCCc1ccc(-c2csc(/C(C#N)=C/c3ccc(C)o3)n2)cc1	-1%	-2	-8%	-6%	31	-9%[46.1 µM]
CC(=O)c1ccc(NC(=S)NC(=O)c2c(Cl)c(C)nn2C)cc1	x	x	4%	3%	-109*	3%
CN1/C(=C\C(=S)NC(=O)c2cccc(Br)c2)C(C)(C)c2ccccc21	18%[10 µM]	-6	-31%	14µM*	-18	-20%[46.1 µM]
CCN(CC)c1ccc(C2C(C(=O)OC(C)C)C(=O)CC(C)(O)C2C(=O)OC(C)C)cc1 (stereo not drawn)	4%[10 µM]	2	14%	-3%	-113*	-23%[46.1 µM]
CC(C)c1ccc2c(c1)CC[C@H]1[C@@](C)(CN)CCC[C@@]21C	1%[10 µM]	x	x	4%[11.4 µM]	x	x
O=C1ON=C(c2ccccc2)/C1=C/c1ccc(OS(=O)(=O)c2ccccc2)cc1	12%[10 µM]	x	u	-2%	u	6.3µM*
O=C(NNS(=O)(=O)c1ccccc1)c1cnn(-c2ccccc2)c1-n1cccc1	-4%	1	4%	1%	-18	-20%[46.1 µM]
CCCc1ccc(OCc2nc(-c3ccc(NC(=O)c4cccs4)cc3)no2)cc1	-13%[10 µM]	x	13%	-1%	-91*	u
CNC(=O)c1sc(-c2ccc(Cl)cc2)nc1C	-24%	-16	23%	-3%	-90*	-4%[46.1 µM]
O=C(NC1CCCC1)c1sc(=S)n2c1[nH]c(=O)c1ccccc12	-42%	-2	8.9µM*	-8%	-20	11%[46.1 µM]
Cc1cc(=O)[nH]c(SCC(=O)N2CCN(S(=O)(=O)c3ccccc3)C2)n1	-25%	x	14%	x	x	11%
CC1CCc2nn(CC(=O)NCCN3CCOCC3)cc2C1 (stereo not drawn)	-5%	10	-1%	2%	-82*	-11%[46.1 µM]
COc1ccccc1OCCN1CSC(=S)N(C)C1	x	x	-4%	-2%	37	3.2µM*
SMILES	HTT cytoprotect	IMPase inh	HTT aggregate	12-hLO inh	PNC assembly inh	NPSR antagonist
CC(=O)c1ccc(C2C=CC(Oc3ccc(-c4ccccc4)cc3)C(CO)O2)cc1 (stereo not drawn)	-7%[10 µM]	x	x	x	x	x
COc1cc(OC)c(OC)cc1C#N	-20%	x	8%	x	x	15%
CC1CCCN(C(=O)C2CCN(CC3CC=CCC3)CC2)C1 (stereo not drawn)	7%[10 µM]	6	2%	-6%	-100*	-24%[46.1 µM]
Cc1ccc(N(Cc2ccccc2)Cc2ccccc2)cc1	7%[10 µM]	x	x	4%[11.4 µM]	x	x
CC1Cc2ccccc2N1c1ncnc(N)c1[N+](=O)[O-] (stereo not drawn)	u	x	0.89µM*	x	x	6%
CCOC(=O)c1c(C)[nH]c(C)c1-c1ccccc1OC	-22%	3	9%	4%	54	-9%[46.1 µM]

Screens: PubChem, National Center for Advancing Translational Sciences (NCATS)
